# PubChem BioAssay AID588852 (The Scripps Research Institute Molecular Screening Center, 2011)
# In all, about 360,000 compounds went through this assay and about 4,600 (1.3%) were called active. The sample as a whole holds a higher share of actives than the screen did. Values without a mark were called inactive.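 Rule for the calls: active = percent inhibition above its own plate's cutoff, namely the mean of that plate's compound wells plus 3 SD; inactive = the rest.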
# Target: Muscarinic acetylcholine receptor M1 (Homo sapiens) (UniProt P11229)
# Experiment: human M1 muscarinic receptor antagonists, primary screen, CHO-K1 cells, Fluo-8 calcium fluorescence, 1536-well (AID 588852);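 note: peak over basal fluorescence ratio during 140 s after agonist addition; 0% = ACh EC80 plus DMSO and 100% = DMSO alone without agonist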
# Conditions: CHO-K1 hM1, Fluo-8 calcium fluorescence, ACh EC80 antagonist; at 3 µM; active compounds read high
# Sequence of Muscarinic acetylcholine receptor M1 (Homo sapiens) (P11229 whole entry, looked up): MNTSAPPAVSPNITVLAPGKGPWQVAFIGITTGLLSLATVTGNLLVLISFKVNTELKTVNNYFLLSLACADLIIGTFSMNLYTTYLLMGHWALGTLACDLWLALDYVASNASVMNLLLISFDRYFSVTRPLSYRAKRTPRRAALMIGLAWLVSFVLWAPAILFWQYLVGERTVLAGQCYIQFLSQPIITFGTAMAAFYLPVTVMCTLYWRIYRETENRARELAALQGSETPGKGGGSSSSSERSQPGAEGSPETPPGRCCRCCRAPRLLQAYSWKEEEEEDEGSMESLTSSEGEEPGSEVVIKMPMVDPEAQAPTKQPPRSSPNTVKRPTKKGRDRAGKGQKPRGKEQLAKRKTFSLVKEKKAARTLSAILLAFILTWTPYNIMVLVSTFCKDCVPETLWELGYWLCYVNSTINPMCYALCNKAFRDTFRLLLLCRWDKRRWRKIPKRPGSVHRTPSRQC
row,SMILES,inhibition
1,CC(=O)N1CCCc2cc(S(=O)(=O)CCC(=O)N3CCN(c4ccccc4)CC3)ccc21,-7.27%
2,CC(C)(C)C(=O)NC1CC2CCCC(C1)N2C(=O)Nc1ccccc1F (configuration not stated),-7.35%
3,CCOc1ccc(CN(Cc2ccco2)C(c2cccs2)c2nnnn2C(C)(C)C)cc1 (configuration not stated),18.8%
4,CN(C)CCOCCOc1ccc(Cl)c2ccccc12,-1.32%
5,CCC1Sc2ccc(S(=O)(=O)CCC(=O)NCc3cccs3)cc2NC1=O (configuration not stated),-5.05%
6,COc1ccc(CN(C)C(=O)Cc2ccsc2)c(OC)c1OC,-4.83%
7,Cc1ccc(O)c(NC(=S)NC(=O)COc2ccc(Br)cc2)c1,34.7% (active)
8,CCC1Oc2ccccc2N(CC(=O)NCCCN2CCN(CC)CC2)C1=O (configuration not stated),-1.31%
9,COc1ccc(S(=O)(=O)NCCCCOc2ccc(Cl)cc2)cc1,32.6% (active)
10,Cc1cc2oc(=O)cc(CN(C)Cc3ccccc3)c2cc1Cl,-3.35%
11,Cc1cccc(-c2nc3ccc(C(=O)NCCN4CCN(C)CC4)cc3nc2-c2cccc(C)c2)c1,46.9% (active)
12,CN1OC[C@@H]2CN(C(=O)c3cccc4ccccc34)[C@H](c3ccc(N4CCCCC4)cc3)C[C@@H]21,19.7%
13,COc1cc(/C=N/Nc2ccc(C)cc2)cc(Br)c1O,1.92%
14,CN(Cc1ccc(F)cc1)C(=O)COc1ccc2ccccc2c1,24.7% (active)
15,Cc1ccc(C(=O)Nc2ccc3c(c2)OCCO3)cc1S(=O)(=O)N1CCOCC1,-13.2%
16,Cc1nccn1-c1ccc(NC(=O)[C@H]2O[C@@H](n3cnc4c(N)ncnc43)[C@H](O)[C@@H]2O)cc1,-16.5%
17,COc1cccc(NC(=O)COc2cccnc2[N+](=O)[O-])c1,-7.66%
18,CCOC(=O)c1ccc(N2C(=O)CC(N3CCC(C(=O)OCC)CC3)C2=O)cc1 (configuration not stated),2.05%
19,COc1cc(NC(=O)c2cc(-c3ccc(F)cc3OC(C)C)n[nH]2)cc(OC)c1OC,8.53%

row,SMILES,inhibition
1,COc1cccc(CNn2cn[nH]c2=S)c1OCc1ccccc1,-12.7%
2,COC(=O)c1ccc(NC(=O)CSc2nnc(CNc3ccc(OC)cc3)n2C)cc1,64.6% (active)
3,COc1ccc(/C=C/C(=O)c2c(O)cc(OC)cc2OC)cc1,4.93%
4,Cc1cc(OCC(=O)NC2CCN(C)CC2)ccc1[N+](=O)[O-],-1.71%
5,OC[C@@H]1CN(Cc2cccs2)C[C@H](n2cnc3c(NC4CCCC4)ncnc32)O1,-11.8%
6,O=C(NCC1CCCO1)c1ccccc1-c1nc(-c2ccccc2Cl)no1 (configuration not stated),6.15%
7,COc1cccc(CNC(C)C(=O)Nc2ccc(S(=O)(=O)N3CCCC3)cc2)c1 (configuration not stated),39.5% (active)
8,CN1CCN(CCCNC(=O)c2ccc(/C=C3\Oc4ccccc4N(Cc4ccc(Cl)cc4)C3=O)cc2)CC1,53.5% (active)
9,CC(C)C1C(=O)N(Cc2cn(CCC3OCCO3)nn2)CCS(=O)(=O)N1Cc1ccc(-c2ccccc2C(F)(F)F)cc1 (configuration not stated),-16.4%
10,CCn1ccnc1CN(C)C(=O)c1ccc2nc(Cc3ccc(OC)cc3)oc2c1,56.1% (active)
11,O=C(NCc1ccc2c(c1)OCO2)c1cc2c(s1)CS(=O)(=O)C2,4.31%
12,O=C(Nc1cccc(Cl)c1N1CCOCC1)c1cccnc1,-2.23%
13,COC(=O)c1ccc2nc(-c3ccc(OC)c(OC)c3)c(Cc3ccccc3)n2c1,-24%
14,CSc1nc(C)nc(C2CC2)c1C#N,-5.81%
15,O=C(NCC(=O)N(CC1CCCO1)C(C(=O)NC1CCCCC1)c1ccccc1)c1ccco1 (configuration not stated),-7.84%
16,Cc1c(C(=O)OC(C)C)sc(NC(=O)c2cccnc2)c1C#N,-3.46%
17,O=C(Nc1cccc2c1N(C(=O)c1ccco1)CCC2)c1ccco1,-11.2%
18,CN(CC(=O)NCCc1ccccc1)S(=O)(=O)c1cnc[nH]1,-5.57%
19,Cc1c2cnn(CC(=O)NCc3ccccn3)c(=O)c2c(C)n1Cc1ccc(Cl)cc1,-7.49%

row,SMILES,inhibition
1,COc1cc(OC)cc(C(=O)NNC(=O)CNC(=O)c2ccc(Br)o2)c1,15.6%
2,CCN1C(=O)[C@@H]2[C@@H]3CN(S(=O)(=O)c4ccccc4C)[C@@H](c4ccc(Cl)cc4)[C@@H]3C(=O)C[C@@H]2C1=O,4.67%
3,CC(=O)c1cccc(OCc2cc(C(=O)NC(C)Cc3cccnc3)no2)c1 (configuration not stated),18.6%
4,CCOC(=O)Nc1ccc2c(c1)N(C(=O)CCN1CCN(CCO)CC1)c1ccccc1CC2,16.4%
5,CN(C)CCCCCN(C)Cc1cc2ccccc2o1,-3.73%
6,CCc1nc2c(=O)[nH]cnc2o1,-5.65%
7,CN(C)C(CNC(=O)c1cccc(S(=O)(=O)Nc2ccc(Br)cc2)c1)c1ccco1 (configuration not stated),-0.14%
8,CC[C@@H](C)[C@@H]1CN([C@@H](C)CN2CCC[C@H]2CN2C(N)=NC[C@H]2C(C)C)C(=N)N1CCc1ccc(Cl)c(Cl)c1,16.5%
9,COC(CCN(C)C)(c1ccccc1)c1ccccc1,60.4% (active)
10,CC1=NC2(CCCc3c2no[n+]3[O-])N(O)C1(C)C (configuration not stated),0.36%
11,CSCCC(NC(=O)COc1ccccc1)C(=O)Nc1ccc(C)cc1 (configuration not stated),-7.4%
12,CC1CN(S(=O)(=O)c2ccc(C(=O)NN3CCN(C)CC3)cc2)CC(C)O1 (configuration not stated),9.23%
13,COc1ccc2[nH]c(=O)c(CN(Cc3cccnc3)S(=O)(=O)c3ccccc3F)cc2c1,30.8% (active)
14,CCCCNC(=O)c1nc(C2CCN(S(=O)(=O)c3ccc(F)c(F)c3)CC2)oc1-c1cccc(C(F)(F)F)c1,-12%
15,CC(NC(=O)COc1cccnc1[N+](=O)[O-])c1ccc(Cl)cc1Cl (configuration not stated),42.6% (active)
16,CC(/C=C/c1ccccc1)=N\NC(=O)C1CC1(C)c1ccccc1 (configuration not stated),-3.18%
17,C[C@H]1CN([C@@H](C)CO)S(=O)(=O)c2ccc(Br)cc2O[C@H]1CN(C)C(=O)c1cnccn1,-4.86%
18,CCOC(=O)c1cc(-c2nnc(-c3cc(OC)c(OC)c(OC)c3)o2)c(C)nc1C,-32.2%
19,CC1CCC2(CC1)NC(=O)N(CC(=O)NCc1ccco1)C2=O (configuration not stated),16.7%
